Laboratory results: PubChem BioAssay AID2112 (National Center for Advancing Translational Sciences (NCATS), 2009)
Among all 240,000 compounds or so, about 15 (0.006%) were called active. The call rests on the fitted dose curve; in most records, active means well fitted inhibition curve with a large enough effect; inconclusive means small, poorly fitted or top-dose-only effect, or effect the other way, or another doubt; inactive means no such curve, though single readings can be large or run the other way. Only a sample is shown.

What follows are compounds tested against Lysosomal alpha-glucosidase (Homo sapiens) (UniProt P10253) (assay: qHTS Assay for Inhibitors and Activators of Human alpha-Glucosidase From Spleen Homogenate). Settings: 4-MU-alpha-glucoside fluorescence; series mostly up to 79.9 µM.
From the text: NIH Chemical Genomics Center [NCGC] NIH Molecular Libraries Probe Production Centers Network [MLPCN] MLPCN Grant: R03 MH084841-01 Assay Submitter (PI): Wei Zheng NCGC Assay Overview: Alpha-glucosidase is responsible for the hydrolysis of terminal, non-reducing 1,4-linked alpha-D-glucose residues, which releases alpha-D-glucose. It is a lysosomal hydrolase that is required for the degradation of a small percentage (1-3%) of cellular glycogen in humans. Deficiency of this enzyme results in glycogen-storage disease type II (GSDII), also referred to as Pompe disease, an autosomal recessive disorder. Structurally normal glycogen is accumulated in the lysosomes and cytoplasm in affected patients, primarily in muscle tissues. Excessive glycogen storage within lysosomes may interrupt normal functioning of other organelles and leads to cellular injury. In turn, this leads to enlargement and dysfunction of the entire organ involved (eg: cardiomyopathy and muscle weakness). It has been reported that the improper folding and trafficking of alpha-glucosidase resulting from genetic mutations may account for a significant number of Pompe patients. […] We optimized this alpha-glucosidase assay in 1536-well plate format for identification of novel small molecule inhibitors or activators with structures other than the sugar analogs in order to develop new pharmacological chaperones. In particular, this assay is directed towards discovering compounds active in a more natural setting, tissue homogenate, that may have been missed by screens of the purified enzyme under more stringent conditions.
NCGC Assay Protocol Summary: This is a fluorogenic enzyme assay with 4-methylumbelliferyl-alpha-D-glucopyranoside as the substrate and human spleen homogenate containing alpha-glucosidase as the enzyme preparation. Upon hydrolysis of this fluorogenic substrate, the resulting product, 4-methylumbelliferone (which excites at 365 nm and emits at 440 nm) can be detected by a fluorescence plate reader. Data were normalized to the controls for basal activity (without enzyme) and 100% activity (with enzyme). The AC50 values were determined from concentration-response data modeled with the standard Hill equation. Assay buffer: 50 mM citric acid (titrated with potassium phosphate to pH 5.0), 0.01% Tween-20 (pH 5.0 is an optimal condition for this enzyme assay) 1536-well assay protocol for the alpha-glucosidase from human spleen homogenate: (1) Add 2 ul/well spleen homogenate (1 ug) (2) Add 23 nL compounds in DMSO solution. The final titration was 0.5 nM to 58 uM. (3) Add 2 ul of substrate (1 mM final) (4) Incubate at 37 C for 40 min (5) Add 2 ul stop solution (1M NaOH and 1M Glycine mixture, pH 10) (6) Detect the assay plate in a ViewLux plate reader (PerkinElmer) with Ex=365 nm and Em=440nm. Keywords: Alpha-glucosidase, Pompe Disease, pharmacological chaperone, chaperone therapy, high throughput screening, alpha-glucosidase inhibitor, MLSMR, MLSCN, NIH Roadmap, qHTS and NCGC

outcome, inactive:
O=c1cc(-c2ccc(O)cc2)oc2c([C@@H]3O[C@H](CO)[C@@H](O)[C@H](O)[C@H]3O)c(O)cc(O)c12
Cc1sc2ncnc(Sc3nc4ccccc4s3)c2c1C
COc1ccc(C(CC(=O)c2ccccc2)S(=O)(=O)c2ccccc2)cc1 (stereo unspecified)
O=C1NNC(c2ccccc2)=N/C1=C\c1ccc(Cl)cc1
CC(O)[C@@H](N)C(=O)O (stereo partly specified)
OCCC(O)CO (stereo unspecified)
Cc1ccc(-c2cn(S(=O)(=O)c3cccc([N+](=O)[O-])c3)nc2N)cc1
ONC(=Nc1ccccc1)c1ccccc1Cl
Cc1c(Br)ccc(NC(=O)COc2ccccc2C(N)=O)c1C
O=C(NCCc1ccccc1)C1CCN(S(=O)(=O)c2ccc(Br)s2)CC1
C=CCn1c(SCC(=O)c2c(N)n(C)c(=O)n(C)c2=O)nc2sc(CC)cc2c1=O
C=CCOC(=O)C(=C)C
Cc1ccc(SCC(CC(C)C)N2CCN(CCc3ccccc3)CCC2=O)cc1 (stereo unspecified)
Cc1nc(=O)c(-c2ccccc2)c(C)n1-c1ccc(Br)cc1
Cc1cc(OCCCC(=O)NCCN2C(=O)S/C(=C\c3cccnc3)C2=O)ccc1Cl
Fc1ccc(Cl)cc1-c1nc(Nc2ccncc2)c2nccnc2n1
CCOC(=O)c1sc(C)c2c1NC(C)(c1cccc3ccccc13)NC2=O (stereo unspecified)
COc1ccc2c(c1)c(=O)c(C(=O)c1ccc(Cl)cc1)cn2CC(=O)Nc1ccc(F)cc1
CCOCCOC(=O)C(C)Oc1ccc(Oc2ncc(C(F)(F)F)cc2Cl)cc1 (stereo unspecified)
S=c1ccc2ccccc2[nH]1
C=CCC(C(=O)c1ccccc1)[N+](C)(C)CC=C (stereo unspecified)
O=c1[nH]oc(O)c1-c1ncc(C(F)(F)F)cc1Cl
Cc1cc2ccccn2c1C(=O)c1cccc(S(=O)(=O)N2CCOCC2)c1
CC(=O)NNC(=O)c1csc(Cc2c(Cl)sc3ccc(Cl)cc23)n1
CCCCc1nn(-c2ccccc2C(F)(F)F)c(=O)n1Cc1ccc(-c2ccccc2S(=O)(=O)NC(=O)c2sccc2C)cc1
COC(=O)c1sc(-c2ccc(C(C)(C)C)cc2)cc1NC(=O)/C=C/C(=O)O
CNC(=O)[C@]1(C(F)(F)F)C[C@H](CCc2ccccc2)CCCO1
C[C@@H]1O[C@@H](OC[C@H]2O[C@@H](Oc3cc(O)c4c(c3)O[C@H](c3ccc(O)c(O)c3)CC4=O)[C@H](O)[C@@H](O)[C@@H]2O)[C@H](O)[C@H](O)[C@H]1O
O=C1C[C@@H](c2ccc3ccccc3c2)N1S(=O)(=O)c1ccccc1[N+](=O)[O-]
O=C(Nc1cc(C(=O)Nc2ccc(S(=O)(=O)O)cc2)cc(C(=O)Nc2ccc(S(=O)(=O)O)cc2)c1)Nc1cc(C(=O)Nc2ccc(S(=O)(=O)O)cc2)cc(C(=O)Nc2ccc(S(=O)(=O)O)cc2)c1
O=c1[nH]c(CN2CCN(S(=O)(=O)c3ccc4c(c3)OCCO4)CC2)nc2sc3c(c12)CCCC3
CC(Oc1ccc(Br)cc1Br)C(=O)NC1CCCC1 (stereo unspecified)
O=C(O)C1CC=CC2CCN(C3CCCCC3)C(=O)C21 (stereo unspecified)
COc1ccc(Br)cc1C1C2C=CCC(C)C2C(=O)N1Cc1ccccc1 (stereo unspecified)
CCCCC/C=C\C/C=C\CCCCCCCCCC(N)=O
CCCCN(CC)C(=O)c1ccccc1Oc1ccccc1
O=C(COc1ccc(/C=N/NS(=O)(=O)c2ccccc2)cc1)NCCc1ccccc1
Oc1ccc(N2CCN(C(=S)NCc3ccccc3)CC2)cc1
COc1ccc(C[C@H](C(=O)O)N2C(=O)c3ccc(C(=O)O)cc3C2=O)cc1
CCNc1nc(NC(C)C)nc(N2CC(=O)N(CC(=O)OCC)C2=N)n1
Cc1cc2oc(C(=O)Nc3c(C)n(C)n(-c4ccccc4)c3=O)c(C)c2cc1Cl
CC1(C)Cc2nc3sc4c(SCC(=O)NC(c5ccccc5)c5ccccc5)ncnc4c3cc2CO1
FC(F)(F)c1nc(-c2ccccc2)ncc1-c1nnnn1-c1ccccc1
CCCCNc1ccc(C(=O)Nc2cccc(C)n2)cc1[N+](=O)[O-]
COc1cc(NS(=O)(=O)c2ccc3ccccc3c2)c2ncccc2c1
CC/C(=N\NC(=O)c1ccccc1Cl)c1ccc(Br)s1
Cc1noc(C)c1-c1ccc2ncnc(NC(C)c3ccco3)c2c1 (stereo unspecified)
CN(C)CCc1c[nH]c2ccc(Cn3cncn3)cc12
CC1CCC(C(C)C)C(=O)/C1=C\c1ccc(NC(=O)CCC(=O)O)cc1 (stereo unspecified)
O=c1[nH]c2cccnc2n(CCNc2ncc(C(F)(F)F)cc2Cl)c1=O
NC1CCN(O)C1=O (stereo unspecified)
CN1CCN2c3ccccc3Cc3ccccc3[C@@H]2C1
C=C1CCN(C(CC(C)C)C(=O)N2CCOCC2)S(=O)(=O)c2ccccc21 (stereo unspecified)
CCN(CC)/[N+]([O-])=N/Oc1cc(O/[N+]([O-])=N/N2CCCC2CO)c([N+](=O)[O-])cc1[N+](=O)[O-] (stereo unspecified)
Cc1cccc([C@H]2[C@@H]3C=CC[C@@H](C)[C@@H]3C(=O)N2Cc2ccccc2)c1
CCOC(=O)C1=C(C)c2ccccc2OC1C(=O)OCC (stereo unspecified)
O=C(O)CCn1c(O)c(C=C2N=c3ccccc3=N2)sc1=S
COc1cc(OC)c2c(c1C(CCN1CCCCC1)c1ccc(N(C)C)cc1)OC(=O)CC2c1ccc(N(C)C)cc1 (stereo unspecified)
O=C1CN(Cc2ccccc2)S(=O)(=O)c2ccccc21
Cc1cc(=O)oc2cc(NC(=O)C3CC(=O)N(Cc4ccccc4)C3)ccc12 (stereo unspecified)
Cc1c(CN2CCC(CO)(CCOc3ccccc3)CC2)[nH]c2ccc(Cl)cc12
CC(C)=CCN1CCC2(CCc3ccccc32)CC1
CC(CNc1ccc([N+](=O)[O-])cc1)NC(=O)c1ccccc1Br (stereo unspecified)
CC1CCN(S(=O)(=O)c2ccc3ncn(CC(=O)N(C)C4CCCCC4)c(=O)c3c2)CC1
OC(COCC1COc2ccccc2O1)CN1CCN(c2ccc(F)cc2)CC1 (stereo unspecified)
C=C(C)C(=O)c1ccc(F)cc1
CC[C@H](C)[C@H](NC(=O)[C@@H](N)CCC(=O)O)C(=O)N[C@@H](CC(C)C)C(=O)N[C@@H](CC(=O)O)C(=O)N[C@H](C(=O)N1CCC[C@H]1C(=O)N[C@@H](CO)C(=O)N[C@H](C(=O)O)[C@@H](C)O)C(C)C
H-EHIPA-OH
O=C(NCCCCc1ccccc1)C1CC(c2ccc([N+](=O)[O-])cc2)=NO1 (stereo unspecified)
COc1ccccc1-c1nnc(NC(=O)c2ccc3ncsc3c2)o1
CN1CCN(c2cc3c(cc2F)c(=O)c(C(=O)O)cn3CCF)CC1
CCOC(OCC)OCC
Oc1ccc(-c2c(-c3ccccc3)nn3c(C(F)(F)F)cc(C(F)(F)F)nc23)cc1
O=C(NCCCNc1ccc([N+](=O)[O-])cc1Cl)c1ccccc1F
COCCCNC(=S)N1CCCC(c2nc3cc(C)c(C)cc3[nH]2)C1 (stereo unspecified)
Brc1ccc2ncnc(NCc3cccnc3)c2c1
CCCC1=Nc2cc(C(=O)NCc3ccco3)ccc2Sc2ccccc21
CCOC(=O)c1c(C)n(C)c2ccc(OC)c(NS(=O)(=O)CC)c12
C/C=C(\C)C(=O)NCCN1C2=NC[C@H](Cc3ccc(O)cc3)N2C[C@@H]1Cc1ccc(OC)cc1
COc1ccc(C2=Nn3c(nnc3-c3ccccc3O)SC2)cc1
Cn1ccc(=NC=C(C#N)C#N)c2ccccc21
COc1ccc(C2=NN(C(=O)c3cccnc3)C(c3ccccc3)C2)cc1 (stereo unspecified)
Cc1cc(N(C)C)nc(Cl)n1
O=C(CSc1cccc[n+]1[O-])c1ccc(-c2ccccc2)cc1
COc1cccc(CC2(CO)CCN(Cc3cnc(-c4cccc(C)c4)nc3)CC2)c1
O=C(Nc1ccccc1F)c1ccccc1-c1ccc(C(F)(F)F)cc1
O=[N+]([O-])c1ccccc1SNc1ccccn1
N#Cc1cccc(CS(=O)(=O)c2nnnn2-c2cc(C(F)(F)F)cc(C(F)(F)F)c2)c1
FC(F)(F)c1cccc(-c2cc3ccccc3nc2N2CCCC2)c1
O=C(Nc1ccc(Cl)cc1)/C(=C1\CCCN1)[N+](=O)[O-]
Cc1noc(C)c1-c1ccc2ncnc(NCc3ccc4[nH]ccc4c3)c2c1
COc1ccc(Cl)cc1NC(=O)COC(=O)C(CC(C)C)N1C(=O)C2CC=CCC2C1=O (stereo unspecified)
O=C(CCl)Nc1cccc(CP(=O)(c2ccccc2)c2ccccc2)c1
Cc1ccc(CNC(=O)C2(C(F)(F)F)C/C(=C\Cc3ccccc3)CCCO2)o1 (stereo unspecified)
CCCN1CCC(=O)N(C(CSc2ccc(C)cc2)Cc2ccccc2)CC1 (stereo unspecified)
COC(=O)Cn1cc(/C=C/[N+](=O)[O-])c2ccccc21
O=C(NCc1ccccn1)[C@]1(C(F)(F)F)C[C@H](CCc2ccccc2)CCCO1
CC(C)[C@@H]1NC(=O)[C@H](Cc2ccccc2)NC(=O)[C@@H](CC(=O)O)NC(=O)CNC(=O)[C@H](CCCNC(=N)N)NC1=O
COC(=O)[C@@]1(Cc2ccc(OC)cc2)[C@H]2c3cc(C(=O)N4CCCC4)n(Cc4ccc(OC(F)(F)F)cc4)c3C[C@H]2CN1C(=O)c1ccccc1
COc1ccc(C2/C=C\CN(Cc3ccco3)C(C)C(=O)N2Cc2ccc(F)cc2)cc1 (stereo unspecified)
COc1cc2c(cc1OC)C(/C=C/c1ccco1)=NCC2
